According to PubChem BioAssay AID624330 (Southern Research Specialized Biocontainment Screening …, 2012):
Hit rate of the full screen: of about 340,000 compounds, about 2,100 (0.62%) were called active.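 How the source made its calls: active means first-screen hits whose inhibition reached a set limit at any dose in the follow-up dose series; inconclusive means inhibition above the set first-screen limit but never retested; inactive means the rest.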 Only a sample is shown. Entries with a potency or affinity are not part of this list.

What follows are compounds tested against Rac GTPase-activating protein 1 (Homo sapiens) (UniProt Q9H0H5) (assay: MgcRacGAP GTPase-activating activity inhibitors, confirmation, biochemical, ADP Hunter fluorescence, primary and confirmatory (AID 624330;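 further: fluorescence reports GDP produced by GAP-driven GTP hydrolysis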)). Settings: MgcRacGAP-stimulated Rac1 GTP hydrolysis, at 30 µM, hits give high values, GST-tagged Rac1 F28L mutant substrate.
Rac GTPase-activating protein 1 (Homo sapiens), sequence (Q9H0H5 whole entry, looked up): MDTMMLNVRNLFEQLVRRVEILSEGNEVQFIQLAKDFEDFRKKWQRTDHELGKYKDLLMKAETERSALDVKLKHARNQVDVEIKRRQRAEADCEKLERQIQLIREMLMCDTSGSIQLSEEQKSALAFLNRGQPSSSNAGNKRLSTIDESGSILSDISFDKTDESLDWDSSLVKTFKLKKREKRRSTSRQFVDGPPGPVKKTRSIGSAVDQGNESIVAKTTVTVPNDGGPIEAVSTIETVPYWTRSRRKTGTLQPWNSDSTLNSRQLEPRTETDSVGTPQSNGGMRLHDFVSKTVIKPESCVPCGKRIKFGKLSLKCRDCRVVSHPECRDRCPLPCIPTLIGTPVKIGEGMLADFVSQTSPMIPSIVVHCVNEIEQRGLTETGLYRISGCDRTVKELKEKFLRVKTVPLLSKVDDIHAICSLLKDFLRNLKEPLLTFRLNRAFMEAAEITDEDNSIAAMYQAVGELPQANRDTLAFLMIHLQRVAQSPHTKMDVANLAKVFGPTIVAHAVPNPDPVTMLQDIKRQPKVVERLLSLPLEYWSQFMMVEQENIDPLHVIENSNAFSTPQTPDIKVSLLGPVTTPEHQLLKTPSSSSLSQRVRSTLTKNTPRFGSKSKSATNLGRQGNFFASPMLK

inhibition, inactive:
CC(Sc1nnnn1-c1ccc(O)cc1)C(=O)NNC(=O)c1ccc(F)cc1 (configuration not stated) 2.11%
O=C(NCCN1C(=O)S/C(=C/c2ccccc2)C1=O)C1CC(=O)N(Cc2ccccc2)C1 (configuration not stated) 7.02%
Cc1c(C)n(CC(O)CNCCO)c2ccccc12 (configuration not stated) 18.2%
Cc1c(C)n(CC(O)CNc2ccccc2)c2ccccc12 (configuration not stated) 20.8%
CN1CC(=O)N/C1=N\C(=O)Nc1ccc2c(c1)N(C)C(=O)CS2 2.74%
COc1ccc(/C=C/C(=O)OCC(=O)NC(=O)NC(C)(C)C)cc1 2.69%
COc1cc(/C=C/C(=O)OCC(=O)NC(=O)NC(C)C)cc(OC)c1OC 6.89%
COc1cc(/C=C/C(=O)OCC(=O)NC(=O)NC(C)C)ccc1OCC#N 0.8%
COc1cc(/C=C/C(=O)OCC(=O)NC(=O)NC(C)(C)C)cc(OC)c1OC 8.1%
O=C1c2ccccc2NC(c2ccc([N+](=O)[O-])cc2)N1O (configuration not stated) 4.29%
O=S(=O)(Nc1cccc(S(=O)(=O)N2CCOCC2)c1)c1ccc(Cl)s1 -0.61%
CCc1nc2sccc2c(=O)n1N -1.25%
O=C(CNC(=O)c1ccccc1)NCCc1ccc(O)c(O)c1 10.9%
CCN(Cc1ccncc1)Cc1cn[nH]c1-c1ccc(OC)cc1F -2.02%
CCN(Cc1ccccc1)Cc1ccc(OCc2ccccc2)c(OC)c1 10.8%
CCN(Cc1ccncc1)Cc1ccc(Br)cc1 28%
COc1ccc(CNCc2ccncc2)c(OC)c1 5.34%
COc1ccc(NC(=O)C2CCN(S(=O)(=O)c3c(C)noc3C)CC2)cc1 8.66%
Cc1cc(C)n2nc(CC(=O)NNC(=O)COc3cccc(C)c3C)nc2n1 -3.96%
CCCCOCCCNC(=O)c1ccc(OC)cc1 4.46%
Cc1cc(Cl)ccc1N(CC(=O)N(C)Cc1ccccc1)S(C)(=O)=O 18.6%
CCC(SC1=N/C(=C/c2ccccc2OC)C(=O)N1c1ccccc1)C(=O)Nc1cc(C)on1 (configuration not stated) 12.8%
O=c1[nH]c(SCc2ccccc2)nc2c1cnn2-c1ccc(F)cc1 14%
Cc1cc(C)n2nc(C(=O)OCC(=O)N(C)CC(=O)Nc3ccccc3Cl)nc2n1 1.5%
CC(C)CO/C(=N/S(=O)(=O)c1ccccc1)c1ccccc1 5.75%
CS/C(=N\S(=O)(=O)c1ccccc1)c1ccccc1 5.35%
COc1cc(/C=N/NC(=O)C2c3ccccc3Oc3ccccc32)ccc1O 5.77%
O=C(N/N=C\c1cccnc1)C1c2ccccc2Oc2ccccc21 3.36%
Cn1cc(CN2CCC(C(=O)Nc3cccc(-c4cccc(F)c4)c3)CC2)cn1 5.69%
c1ccc(NC2=NCCN2CC2CCCCCC2)cc1 7.17%
O=C(CSc1nnc(-c2cccnc2)o1)Nc1cccc(Cl)c1 4.31%
N#Cc1cccc(NC(=O)CCN2C(=O)C3CCCCC3C2=O)c1 (configuration not stated) -0.53%
O=C1NC(=O)N(c2ccc(Cl)cc2)C(=O)/C1=C/c1ccc2c(c1)CCN2Cc1ccccc1Cl 10.3%
O=C1/C(=C/c2ccc(N3CCCC3)cc2)NC(=S)N1C1CC1 27.1%
COc1ccc(NC(=O)Nc2ccc3c(c2)C(=O)N([C@H](C)CO)C[C@H](C)[C@@H](CN(C)S(C)(=O)=O)O3)cc1 11.1%
O=S(N1CCCCC1)C12CC3CC(CC(C3)C1)C2 (configuration not stated) -0.65%
COc1cccc(NC2=C(C#N)C(=O)NC(c3cccc(OC)c3O)S2)c1 (configuration not stated) 36.1%
CSC1=C(C#N)C(=O)NC(c2ccccc2O)S1 (configuration not stated) 25.9%
O=C(CCCN1C(=O)c2ccccc2C1=O)Nc1cccc(S(=O)(=O)NC2=NCCC2)c1 9.21%
Cc1ccc(C)c(NC(=O)COC(=O)CCC(=O)c2cccs2)c1 -3.89%
COc1cccc(CNCc2ccc(C(=O)O)cc2)c1OC 1.24%
Cc1cc(=O)oc(C)c1C(=O)NCCCN1CCN(c2ccccc2F)CC1 6.67%
CCOC(=O)c1[nH]c2ccc(OC)cc2c1C 7.86%
CCOC(=O)c1[nH]c2cc(OC)c(OC)cc2c1NC(=O)c1nonc1C 9.89%
CCOC(=O)c1[nH]c2ccc(C)cc2c1N=CN(CC)CC 17.7%
CCOC(=O)c1[nH]c2ccc(C)cc2c1N=C(C)N(C)C 9.84%
COc1ccc(NC(=O)NNC(=O)c2cc3ccccc3cc2O)cc1 11.5%
NC(=O)C1CCCN(S(=O)(=O)c2ccc3ccccc3c2)C1 (configuration not stated) 2.91%
Cc1onc(-c2ccccc2)c1-c1n[nH]c(=S)n1-c1ccc(C(=O)O)cc1 5.16%
CC(=O)Nc1ccc(S(=O)(=O)N(C)S(=O)(=O)c2ccc(F)cc2)cc1 10.5%
CC(=O)c1cc(CN2CCN(Cc3ccc(C)cc3)C(CCO)C2)cs1 (configuration not stated) 11.3%
CCOC(=O)N1CCN(Cc2ccc3ccccc3c2)CC1 28.6%
CC(CCN1CCN(c2ccccc2)CC1)c1ccccc1 (configuration not stated) 0.31%
c1ccc2cc(CN3CCOCC3)ccc2c1 1.35%
O=[N+]([O-])c1ccccc1CN1CCN(Cc2ccc3ccccc3c2)CC1 28.3%
CC(CCN1CCOCC1)c1ccccc1 (configuration not stated) 22.5%
O=S(=O)(c1ccc2ccccc2c1)N1CCN(CCO)CC1 1.28%
CC1c2[nH]c3ccccc3c2CCN1S(C)(=O)=O (configuration not stated) 1.37%
Cc1ccc2cc(/C=N/NC(=O)c3ccc(F)cc3)c(Cl)nc2c1 5.25%
Cc1ccccc1NS(=O)(=O)c1cc(C(=O)Nc2cccc([N+](=O)[O-])c2)ccc1C 8.26%
O=C(Nc1cccc(-c2cccc(Cl)c2)c1)C1CCN(Cc2ccccn2)CC1 2.6%
CC(NS(=O)(=O)CCNC(=O)c1ccccc1)c1ccccc1 (configuration not stated) 4.33%
CC(=O)Nc1ccc(S(=O)(=O)N[C@@H](C)C(=O)OCC(=O)c2ccc(Br)s2)cc1 16.7%
CCn1nnnc1Oc1ccc(Cl)cc1 1.61%
C(=N/n1c2ccccc2c2ccccc21)/c1ccco1 14.3%
S=c1[nH]nc(-c2ccccc2)n1/N=C/C=C/c1ccco1 30.9%
Cc1ccc(CN2CCN(/N=C/c3ccc(C(=O)O)cc3)CC2)cc1 8.13%
Cc1cc(C)n(-c2nnc(C)n2/N=C/c2ccco2)n1 2.53%
COc1cccc(/C=N/n2c(SC)nnc2-c2ccccc2)c1O 22.8%
S=c1[nH]nc(-c2cccnc2)n1/N=C/C=C/c1ccco1 21.5%
Oc1ccccc1/C=N/n1c2ccccc2c2ccccc21 8.39%
Cc1nnc(C)n1/N=C/c1ccc(C(=O)O)cc1 7.46%
NC(=O)COC(=O)c1cccc(S(=O)(=O)N2CCN(c3ccccc3)CC2)c1 7.91%
Cc1ccc(OCC(=O)NNC(=O)c2ccc(NC(=O)C3CC3)cc2)c(C)c1 7.97%
CC(=O)c1cccc(NS(=O)(=O)c2c(C)n[nH]c2C)c1 7.62%
CC(=O)Nc1ccc2c(c1)N(S(=O)(=O)c1cccs1)CCC2 4.49%
CC(C)OCCCNC(=O)c1ccc(CS(=O)(=O)Cc2ccccc2F)o1 3.97%
Cc1nc(N2CCN(c3ccccc3)CC2)nc2c1C(=O)CCC2 5.63%
CCN1C(=O)/C(=C/c2c(C)nn(C)c2C)SC1=S 0.43%
O=C(O)c1ccc(Nc2ncnc3ccccc23)cc1 7.58%
Cc1cccc(NC(=O)CNC(=O)COC(=O)c2ccco2)c1C -0.7%
c1ccc(C[C@H]2CN=C(Nc3ccccc3)N2CC2CCCCC2)cc1 3.05%
Cc1ccccc1-n1nc(C(=O)O)cc1-c1ccccc1 3.4%
O=C(NCCc1ccccc1)c1ccc(-c2ccccc2Cl)o1 5.22%
Cc1nnc(C)n1/N=C/c1ccccc1 6.18%
Cc1nnc(C)n1/N=C/C=C/c1ccccc1 1.05%
S=c1[nH]nc(-c2cccnc2)n1/N=C/C=C/c1ccccc1 5.39%
Cc1ccc(/C=N/n2c(-c3ccncc3)n[nH]c2=S)cc1 5.7%
CC1CCN(C(=O)C2CCN(S(=O)(=O)c3cccs3)CC2)CC1 6.45%
CCc1cc(C(=O)N2CCCC(C(=O)c3cccc(OC(C)C)c3)C2)n(C)n1 (configuration not stated) 9.3%
Cc1ccc2c(CC(=O)N3CCN(S(=O)(=O)c4ccccc4)CC3)coc2c1 5.1%
N#Cc1ccccc1S(=O)(=O)N1CCN(C(=O)Cc2n[nH]c(=O)c3ccccc23)CC1 1.94%
COc1ccc2c(CC(=O)N3CCN(S(=O)(=O)c4ccc(F)cc4)CC3)coc2c1 1.15%
N#Cc1ccccc1S(=O)(=O)N1CCN(C(=O)CCc2ccccc2)CC1 6.33%
CCCn1c(N2CCN(C(=O)/C=C/C(=O)O)CC2)nc2ccccc21 10.8%
NC(=O)COC(=O)CCSc1ccc(Cl)cc1 5.12%
COC/C=C/C1=CC2=CC(=O)C(C)(OC(=O)c3cnc4ccccc4n3)C(=O)C2=CN1Cc1ccco1 (configuration not stated) 11%
